Shiga toxin inh = inhibitors of Shiga toxin in Vero cells | Vero cells, Shiga toxin protein synthesis inhibition reporter | inhibition, % at 38.7 µM | 290,000 compounds, 9.2% hits | AID 2315; in the data active = inhibition mostly above about 28%, no sharp cut-off; inactive = mostly below about 43%; note: 0% is about no effect
Tb PYK inh = blocks Trypanosoma brucei pyruvate kinase | 410,000 compounds, 0.12% hits | TbPYK enzyme, Kinase-Glo Plus ATP luminescence, 45 min | Potency, µM (titrated, usually from 76.8 µM), without a hit: at the top dose activity, negative = inhibition, usual class: inhibitors | Q57TT1; note: potency is the fitted concentration of half-maximal effect; % is set by controls: 0 for no effect and ±100 for the full control effect; nearly all actives have a fitted effect of over 50% in size
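Readout: single end-point luminescence (Kinase-Glo Plus, 10 min). Reaction conditions were TbPYK/substrate plus 130 uM ADP, 45 min at RT, pH 7.2 TEA buffer. No-enzyme wells served as controls, and data were normalized before concentration-response fitting.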
Cycloheximide cs = counter-screen for Shiga toxin inhibitors: cycloheximide protein synthesis inhibition; cell reporter, cycloheximide protein synthesis inhibition counterscreen; max response, %; 300,000 compounds, 12% hits; AID 2314; in the data active = max response mostly above about 13%, no sharp cut-off; inactive = mostly below about 14%; note: read at 38.3 µM for the half of the compounds with a filed dose; 0% is about no effect
LmPK inhibitor = blocks Leishmania mexicana pyruvate kinase activity. Q27686. purified LmPK, Kinase-Glo ATP luminescence, 1 h. Potency, µM (top dose mostly 57.5 µM), without a hit: at the highest dose activity change, negative = inhibition, hits mostly inhibitors. 290,000 compounds, 0.37% hits; note: potency is the fitted concentration of half-maximal effect; % is set by controls: 0 for no effect and ±100 for the full control effect
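In 50 mM imidazole pH 7.2 with 7 mM MgCl2, LmPK (0.1 nM) turned over PEP (0.5 mM) and ADP (0.1 mM) for 1 h at room temperature. Luciferase read-out of ATP.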
Sm TGR inh = S. mansoni TGR enzyme inhibition. Potency, µM (doses to about 114 µM), without a hit: at the top dose activity change, negative = inhibition, hits mostly inhibitors. purified TGR, DTNB reduction, TNB absorbance 405 nm. Q962Y6. 360,000 compounds, 3% hits; note: potency is the fitted concentration of half-maximal effect; % is set by controls: 0 for no effect and ±100 for the full control effect; nearly all actives have a fitted effect of over 60% in size
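First, TGR (20 nM dispensed) and NADPH were mixed with compound. Second, a 15 min room-temperature incubation followed. Third, further NADPH and then DTNB were added to start the reaction. Finally, TNB absorbance was monitored kinetically.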
FBPA Giardia inh = Giardia lamblia aldolase inhibition | purified Giardia FBPA | Potency, µM (doses to about 59.6 µM), without a hit: at the top dose activity, negative = inhibition, most hits filed as inhibitors | A8B2U2 | 290,000 compounds, 0.71% hits; note: potency is the fitted concentration of half-maximal effect; % is set by controls: 0 for no effect and ±100 for the full control effect; nearly all actives have a fitted effect of over 55% in size
Target sequence (A8B2U2 whole entry, looked up): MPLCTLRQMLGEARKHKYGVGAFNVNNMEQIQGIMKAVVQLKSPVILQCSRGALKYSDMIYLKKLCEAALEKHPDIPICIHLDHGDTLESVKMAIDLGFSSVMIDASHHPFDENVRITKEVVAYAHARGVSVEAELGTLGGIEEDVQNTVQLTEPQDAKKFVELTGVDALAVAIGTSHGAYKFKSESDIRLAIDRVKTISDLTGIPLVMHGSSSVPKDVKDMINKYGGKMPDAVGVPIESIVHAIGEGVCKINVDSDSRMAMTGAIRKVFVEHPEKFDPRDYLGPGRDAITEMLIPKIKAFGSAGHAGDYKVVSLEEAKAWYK
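Giardia FBPA (40 nM reagent) was preincubated 10 min at RT with compound (up to 57.5 uM final), then substrate plus GAPDH/TPI/NAD/arsenate coupling system with diaphorase/resazurin was added; resorufin fluorescence (525/598 nm) was read after 20 min.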
An asterisk follows results filed as active; ? = inconclusive; nt = no result shown; [ ] = another dose, or the depositor's remark. This excerpt belongs to a sample that is enriched for hits. Unless noted, calls come from the whole dose curve; as a rule, active = well fitted curve in the direction sought with a large enough effect; inconclusive = small, poorly fitted or top-dose-only effect, or another doubt; inactive = no such curve, though single readings can be large; an effect the other way counts as inactive or inconclusive.

SMILES	Shiga toxin inh	Tb PYK inh	Cycloheximide cs	LmPK inhibitor	Sm TGR inh	FBPA Giardia inh
N/C(=N\OC(=O)c1cccc2ccccc12)c1cccnc1	94*	-6%	42*	-4%	0%	-10%
O=C(O)c1cccc(N/N=C/c2cn(-c3ccccc3)nc2-c2cccs2)c1	150*	-12%	52*	-3%	-5%	-5%
O=C(O)CN(CC(=O)O)c1ccccc1OCCOc1ccccc1N(CC(=O)O)CC(=O)O	4	nt	10	nt	nt	?
CC(C)C(=O)NC(=O)C1CCCN1C(=O)/C=C/c1ccccc1 (centres undefined)	nt	nt	nt	nt	nt	3%[12.9 µM]
Cc1ccc(-c2ccc(/C=C/C(=O)c3ccccc3)o2)cc1	28	-5%	26*	-15%	27%	-4%
Cc1cc(NS(=O)(=O)c2ccc(NC(=O)Nc3ccc4c(c3)OCO4)cc2)no1	35*	-9%	20	2%	-11%	-1%
COc1ccc(NC(=S)Nc2ccc(N(C)C(C)=O)cc2)cc1	-3	0%	10	0%	-31%	-1%
CC1CCN(c2ccc(C(=O)O)cc2N)CC1	-14	-4%	25*	-9%	5%	-10%
O=C(NC(=S)Nc1ccc(S(=O)(=O)N2CCCCC2)cc1)c1cccs1	-5	4%	2	2%	?	?
Cn1c(/C=C/c2ccc(Cl)cc2)nc2ccccc2c1=O	46*	?	24*	1%	-6%	-7%
CC(=O)N1CCCc2cc(S(=O)(=O)N(C)CC(=O)Nc3cccc(C)c3C)ccc21	nt	0%	nt	nt	-1%	nt
Cc1cc(C(=O)COC(=O)C(C)NC(N)=O)c(C)n1Cc1ccco1 (centres undefined)	94*	5%	35*	-3%	2%	-3%
O=C(COc1ccc(Br)cc1Cl)NC(=S)Nc1ccccn1	115*	7%	76*	3%	-3%	?
O=C(NCCc1ccc(O)c(O)c1)C1COc2ccccc2O1 (centres undefined)	16	?	20	3%	4.5µM*	-15%
CC1(C)CNC(=O)c2sc(NC(=O)c3ccccc3Cl)nc2C1	34	2%	17*	-2%	14%	-7%
Cc1ccc([N+](=O)[O-])cc1S(=O)(=O)n1ccnc1C	-14	?	-4	4%	-33%	5%
COCCNC(=S)N1CCC(c2nc(-c3ccc(N(C)C)cc3)no2)CC1	49	-14%	24*	4%	nt	-8%
Cc1ccc(S(=O)(=O)ON2C(=O)c3cccc4cccc(c34)C2=O)cc1	-10	-13%	-2	1%	-9%	1%
Cc1ccc(OCC(=O)Nc2ccc3c(c2)nc2n3CCOC2)cc1	-5	7%	3	1%	-29%	-3%
COc1ccc2c(CNCCc3ccccc3)c(C(=O)O)n(Cc3cccc(F)c3)c2c1	nt	-1%	nt	nt	-17%	nt
CCCCc1ccc(Nc2nc(CCC)cc(=O)[nH]2)cc1	-10	1%	-1	1%	-8%	-4%
CC(CC(=O)NC1CCCCC1)S(=O)(=O)c1ccc2c(c1)NC(=O)CO2 (centres undefined)	-9	0%	9	0%	60%	3%
Cn1cccc([N+](=O)[O-])c1=O	nt	-6%	nt	nt	nt	nt
Cc1noc(C)c1C(=O)NCc1ccco1	-4	0%	-3	-9%	-17%	4%
CCN1CCN(C2=C(NS(=O)(=O)c3ccc(C)cc3)C(=O)c3ccccc3C2=O)CC1	38	-6%	23*	-3%	?	nt
SMILES	Shiga toxin inh	Tb PYK inh	Cycloheximide cs	LmPK inhibitor	Sm TGR inh	FBPA Giardia inh
O=C(N/N=C/c1ccc(OCc2ccccc2)cc1)c1cccs1	66*	6%	43*	-2%	0%	6%
Cc1ccc(-c2nc(NCCN(C)C)c3ccccc3n2)cc1	80	-3%	18*	0%	-28%	4%
CCN1C/C(=C/c2ccc(OC)c(O)c2)C(=O)/C(=C/c2ccc(OC)c(O)c2)C1	-24	0%	-4	2%	-1%	-12%
Cc1nn(Cc2ccc(Cl)cc2)c(C)c1NC(=O)c1cc(-c2ccco2)on1	-13	-6%	-1	1%	?	6%
C=CCc1cccc(/C=N/NC(=O)CN2CCN(Cc3ccccc3)CC2)c1O	-6	nt	-6	nt	nt	13%
CCSC1=NC(C)(C)C=C(/C=C/c2ccc(Cl)cc2Cl)N1	-11	-7%	3	0%	18µM*	-12%
Cn1c(SCCN2CCCCC2)nnc1-c1ccccc1Br	-53	17%	0	-7%	-16%	-13%
COc1ccc(NC(=O)CSc2nc(-c3ccco3)nc3cc(=O)[nH]n23)cc1Cl	-4	-6%	-2	-1%	?	nt
CCOc1ccc(NC(=O)c2ccc3c(c2)CCN3S(=O)(=O)CC)cc1	nt	4%	nt	nt	-1%	nt
CC(C)(C)Cc1c(-c2ccc(F)cc2)nc2ccc(Br)cn12	nt	2%	nt	nt	nt	nt
COc1ccc(NC(=O)N2CCC3(CC2)CCN(C(=O)c2ccco2)CC3)cc1	nt	0%	nt	nt	nt	0%
CC(=O)Nc1ccc(C#Cc2ccc(NC(C)=O)cc2)cc1	68*	6%	34*	2%	5%	2%
COc1ccc(-n2c(SC3CCOC3=O)nc3ccccc3c2=O)cc1OC (centres undefined)	-3	-6%	38*	0%	-3%	8%
CCOC(=O)N1CCN(C(=O)c2cc(COc3cccc(C(C)=O)c3)on2)CC1	45	-10%	41*	-10%	-9%	nt
CC(C)c1ccc(/C=C2\SC(=O)N(CC(=O)NC3C=CS(=O)(=O)C3)C2=O)cc1 (centres undefined)	27	-4%	12*	3%	-25%	0%
O=C(Nc1ccccc1)C1=C[C@@H](c2ccccc2)C[C@@H](OCc2ccc(CO)cc2)O1	81*	2%	57*	1%	-26%	-1%
O=[N+]([O-])c1nn(-c2ccc3c(c2)OCCO3)n(O)c1=NC1CCCCCC1	84*	4%	32*	3%	35µM*	-11%
O=C(NCc1cccc(Cl)c1)NC(=O)c1csc([N+](=O)[O-])c1	4	1%	-2	-1%	-4%	1%
Cc1c(Cl)cccc1NC(=O)c1cc(-c2ccco2)on1	54*	-2%	36	-5%	2%	-6%
CC(C)C1OC2(C)OC(=N)C1(C#N)C(C#N)(C#N)C2c1ccccc1 (centres undefined)	-5	3%	-2	2%	?	-14%
CC(C)CCNC(=O)CN1C(=O)CN=C(c2ccccc2)c2ccccc21	-3	-3%	-4	0%	7%	2%
Cc1ccc(SCc2cn3c(C)csc3n2)cc1	74*	6%	44*	?	44%	-23%
Cc1ccc(CNC(=O)CN2C(=O)CSc3ccc(S(=O)(=O)N(C)C)cc32)cc1	nt	3%	nt	nt	3%	nt
COCCNC(=O)CSc1cn(CC(=O)N2CCCCCC2)c2ccccc12	nt	-12%	nt	nt	3%	nt
